Assays:
[1] = test system: Botulinum neurotoxin type F light chain protease (Clostridium botulinum); experiment: Clostridium botulinum type F light chain protease inhibitors, microsphere substrate cleavage, validation (AID 588459); details: multiplex microsphere protease substrate cleavage assay, flow cytometry; at 10 µM; stronger effect = higher value
[2] = biological target: Botulinum neurotoxin type A (Clostridium botulinum) (UniProt P0DPI0); experiment: BoNT/A light chain protease inhibitors, biochemical, multiplex microsphere flow cytometry, validation set (AID 588460); details: at 10 µM, stronger effect = higher value
Sequence of Botulinum neurotoxin type A (Clostridium botulinum) (P0DPI0 whole entry, looked up): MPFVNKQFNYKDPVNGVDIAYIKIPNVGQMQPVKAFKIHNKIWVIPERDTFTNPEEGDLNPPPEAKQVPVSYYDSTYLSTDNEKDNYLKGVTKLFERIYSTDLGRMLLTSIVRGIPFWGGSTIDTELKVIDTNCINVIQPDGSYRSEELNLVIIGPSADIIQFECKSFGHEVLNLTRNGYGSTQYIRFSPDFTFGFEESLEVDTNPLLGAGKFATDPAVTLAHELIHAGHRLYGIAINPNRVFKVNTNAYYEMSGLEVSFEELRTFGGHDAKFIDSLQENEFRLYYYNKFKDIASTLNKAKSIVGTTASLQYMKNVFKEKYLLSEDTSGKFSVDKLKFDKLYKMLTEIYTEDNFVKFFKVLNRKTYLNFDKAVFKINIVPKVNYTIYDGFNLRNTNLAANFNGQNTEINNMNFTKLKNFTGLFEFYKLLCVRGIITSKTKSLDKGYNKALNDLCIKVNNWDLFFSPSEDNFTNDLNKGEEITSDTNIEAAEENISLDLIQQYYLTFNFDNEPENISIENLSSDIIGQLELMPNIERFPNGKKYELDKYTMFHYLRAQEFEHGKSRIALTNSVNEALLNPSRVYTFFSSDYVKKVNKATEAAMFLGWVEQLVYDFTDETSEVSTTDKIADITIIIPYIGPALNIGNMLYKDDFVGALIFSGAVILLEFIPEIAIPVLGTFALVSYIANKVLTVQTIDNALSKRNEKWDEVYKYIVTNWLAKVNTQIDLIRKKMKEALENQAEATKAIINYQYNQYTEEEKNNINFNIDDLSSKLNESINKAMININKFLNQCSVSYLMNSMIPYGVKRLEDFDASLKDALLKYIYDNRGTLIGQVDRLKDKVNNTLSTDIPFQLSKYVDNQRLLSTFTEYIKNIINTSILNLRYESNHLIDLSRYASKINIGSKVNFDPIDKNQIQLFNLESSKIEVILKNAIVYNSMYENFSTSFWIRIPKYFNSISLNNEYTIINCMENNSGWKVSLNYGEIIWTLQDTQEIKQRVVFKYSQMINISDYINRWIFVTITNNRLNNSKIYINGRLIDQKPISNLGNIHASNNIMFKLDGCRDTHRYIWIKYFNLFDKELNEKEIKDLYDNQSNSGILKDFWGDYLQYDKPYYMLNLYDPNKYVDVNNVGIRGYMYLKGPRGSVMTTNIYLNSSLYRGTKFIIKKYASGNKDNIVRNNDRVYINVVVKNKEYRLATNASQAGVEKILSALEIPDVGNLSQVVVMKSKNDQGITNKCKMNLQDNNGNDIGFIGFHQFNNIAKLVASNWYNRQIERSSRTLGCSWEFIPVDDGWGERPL

[3] = biological target: Lethal factor (Bacillus anthracis) (UniProt P15917); experiment: Bacillus anthracis lethal factor inhibition, microsphere flow cytometry protease assay, validation at 10 µM (AID 588461); details: multiplex microsphere protease cleavage assay, stronger effect = higher value
Sequence of Lethal factor (Bacillus anthracis) (P15917 whole entry, looked up): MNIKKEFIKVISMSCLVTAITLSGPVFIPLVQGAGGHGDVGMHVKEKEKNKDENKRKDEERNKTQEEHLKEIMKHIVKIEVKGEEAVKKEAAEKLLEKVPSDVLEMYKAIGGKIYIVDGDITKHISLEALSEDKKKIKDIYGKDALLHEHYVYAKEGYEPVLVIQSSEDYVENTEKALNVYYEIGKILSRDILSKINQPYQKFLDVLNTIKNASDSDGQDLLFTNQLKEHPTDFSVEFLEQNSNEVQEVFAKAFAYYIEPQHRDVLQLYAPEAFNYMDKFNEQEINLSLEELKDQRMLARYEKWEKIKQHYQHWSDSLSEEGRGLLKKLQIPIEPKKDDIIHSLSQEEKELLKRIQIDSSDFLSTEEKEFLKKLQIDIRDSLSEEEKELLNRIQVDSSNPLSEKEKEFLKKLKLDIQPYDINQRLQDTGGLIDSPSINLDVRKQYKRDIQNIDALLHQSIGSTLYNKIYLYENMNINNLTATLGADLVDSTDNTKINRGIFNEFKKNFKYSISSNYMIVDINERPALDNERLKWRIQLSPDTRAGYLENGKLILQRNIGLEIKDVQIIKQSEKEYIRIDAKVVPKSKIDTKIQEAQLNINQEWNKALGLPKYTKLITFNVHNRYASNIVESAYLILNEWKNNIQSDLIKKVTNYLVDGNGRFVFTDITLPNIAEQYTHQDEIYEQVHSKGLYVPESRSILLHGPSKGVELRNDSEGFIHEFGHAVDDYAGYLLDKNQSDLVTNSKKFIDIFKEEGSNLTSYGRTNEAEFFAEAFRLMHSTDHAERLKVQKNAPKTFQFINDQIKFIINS

Measured: inhibition

C[C@]12CC[C@@H]3c4ccc(OS(=O)(=O)O)cc4CC[C@H]3[C@@H]1CCC2=O
inactive: [1] -0.1% | [2] -0.2% | [3] -0.2%

Nc1c2c(nc3ccccc13)CCCC2
inactive: [1] 5.3% | [2] 1.5% | [3] -0.3%

CN1CCC(=C2c3ccccc3C=Cc3ccccc32)CC1
inactive: [1] -1.3% | [2] -1.2% | [3] -8.4%

COc1ccc(C(=O)NC(=O)NC2(C(Cl)(Cl)Cl)OCCO2)cc1
inactive: [1] 0.9% | [2] -1.2% | [3] 3.1%

COc1ccc(NC(=O)C2OC3OC(C)(C)OC3C3OC(C)(C)OC23)cc1 (configuration not stated)
inactive: [1] -1.2% | [2] 1.3% | [3] -5.4%

COc1ccc(CNC(=O)C2CCCN2C)cc1OC (configuration not stated)
inactive: [1] 0.4% | [2] -2.5% | [3] 6.2%

OC(CCN1CCCCC1)(c1ccccc1)c1ccccc1
inactive: [1] 0.9% | [2] 0.5% | [3] -0.2%

O=C(O)c1cc2cc(Cl)cc(Cl)c2oc1=O
inactive: [1] -2.3% | [2] 0.4% | [3] 1.1%

C#C[C@]1(O)CC[C@H]2[C@@H]3CCc4cc(OC5CCCC5)ccc4[C@H]3CC[C@@]21C
inactive: [1] -0.9% | [2] 0.8% | [3] 0.5%

CCOc1ccc(C(=O)NCC2(c3ccccc3)CCOCC2)cc1
inactive: [1] -5.3% | [2] -0.2% | [3] -6.4%

O=C(O)C1CSC(c2ccc3c(c2)OCO3)N1 (configuration not stated)
inactive: [1] 3.1% | [2] 1.1% | [3] -0.7%

C(=C/c1nccc2c1[nH]c1ccccc12)/c1ccc2c(c1)OCO2
inactive: [1] 3.2% | [2] 6.7% | [3] -1.4%

COc1ccc(CNC(=O)c2c(O)c3cccc4c3n(c2=O)CCC4)cc1
inactive: [1] 4.9% | [2] -0.1% | [3] -5.7%

Cn1c(=O)[nH]c(=O)c2c1ncn2CCN1CCOCC1
inactive: [1] 3.5% | [2] -1.5% | [3] -2.5%

COc1ccc(OCC(=O)N2c3ccc(C)cc3C3CN(C)CCC32)cc1 (configuration not stated)
inactive: [1] -4.9% | [2] -0.7% | [3] -2.6%

CCCC(=O)O[C@]1(C(=O)CO)CC[C@H]2[C@@H]3CCC4=CC(=O)CC[C@]4(C)[C@H]3[C@@H](O)C[C@@]21C
inactive: [1] 5.1% | [2] 0.1% | [3] -0.6%

C=CCn1c(N2CCCCCC2)nc2c1c(=O)n(C)c(=O)n2C
inactive: [1] 0.2% | [2] 1.4% | [3] -4.7%

Cc1ccc(S(=O)(=O)NC(C(=O)Oc2ccc3c(C(F)(F)F)cc(=O)oc3c2)c2ccccc2)cc1 (configuration not stated)
inactive: [1] 1.6% | [2] 1.4% | [3] -1.3%

O=[N+]([O-])c1cc(/C=N/n2cnnc2)ccc1N1CCCC1
inactive: [1] -0.9% | [2] -0.6% | [3] -3.3%

COc1cccc2cc(-c3ccccc3)c(=O)oc12
inactive: [1] -1.9% | [2] -1.7% | [3] 1.7%

CC(=O)Oc1ccc(C(c2ccc(OC(C)=O)cc2)c2ccccn2)cc1
inactive: [1] 1.2% | [2] -0.3% | [3] -2.2%

CC1(C)[C@@H](O)CC[C@]2(C)[C@H]3C(=O)C=C4[C@@H]5C[C@@](C)(C(=O)O)CC[C@]5(C)CC[C@@]4(C)[C@]3(C)CC[C@@H]12
inactive: [1] 4.4% | [2] -1.5% | [3] -0.5%

CCOC(=O)COc1ccc2c(=O)c(-c3ccccc3)coc2c1
inactive: [1] -1.6% | [2] 1.3% | [3] 1%

CCN(CC)CCNC(=O)c1cc(S(C)(=O)=O)ccc1OC
inactive: [1] 2.7% | [2] 1.8% | [3] 4.7%

COc1c(O)ccc2c1CN1CCc3cc4c(cc3C1C2)OCO4 (configuration not stated)
inactive: [1] -8.1% | [2] -2.1% | [3] -16.1%

CC(C)c1cc(=O)oc2c3c4c(cc12)CCCN4CCC3
inactive: [1] 4.4% | [2] 2% | [3] -13.8%

Nc1[nH]c(=O)ncc1F
inactive: [1] 1.1% | [2] -0.5% | [3] 0%

CC1=CC2(O)OCCN(CCO)C2=CC1=O (configuration not stated)
inactive: [1] -1.5% | [2] -1% | [3] 2.5%

O=c1ccc2ccccc2o1
inactive: [1] -3% | [2] -1.4% | [3] -1.4%

— PubChem BioAssay
